Screening results (PubChem BioAssay)
FMDV inh = High Throughput Screening for Foot and Mouth Disease Virus Antivirals; Potency, µM (doses to about 57.9 µM), without a hit: at the highest dose activity change, negative = inhibition, actives largely listed as inhibitors; AID 1159524, 2015; hit rate 1.2% among 410,000; FMDV antiviral cell-based qHTS; calls by dose curve; tested in HEK293T cells; further: read-out not given here; potency means the concentration at half of the fitted maximal effect; nearly all actives have a fitted effect of over 45% in size
LASV entry inh = qHTS for Inhibitors of binding or entry into cells for Lassa Virus. hit rate 1.2% among 300,000. AID 540256, 2011. Potency, µM (titrated, usually from 37.9 µM), without a hit: top-dose activity change, negative = inhibition, most hits filed as inhibitors. Lassa virus pseudotype entry inhibition, cell reporter; calls by dose curve; tested in HEK293 cells; further: potency means the concentration at half of the fitted maximal effect; nearly all actives have a fitted effect of over 50% in size
Marburg entry inh = qHTS for inhibitors of binding or entry into cells for Marburg Virus; AID 540276, 2011; Marburg virus pseudotyped entry inhibition, cell reporter; Potency, µM (series often up to 37.8 µM), inactives show top-dose activity change, negative = inhibition, actives largely listed as inhibitors; hit rate 1.8% among 300,000; calls by dose curve; tested in HEK293 cells; further: potency means the concentration at half of the fitted maximal effect
VACV mCherry inh = qHTS for Stage-Specific Inhibitors of Vaccinia Orthopoxvirus: mCherry Reporter Primary qHTS. hit rate 0.63% among 310,000. Potency, µM (doses to about 36.5 µM), for the others: at the top dose activity change, negative = inhibition, most hits filed as inhibitors. Vaccinia virus mCherry reporter infection, fluorescence. AID 720579, 2013; calls by dose curve; tested in A549 cells; further: potency means the concentration at half of the fitted maximal effect; nearly all actives have a fitted effect of over 35% in size
Vaccinia Venus = qHTS for Stage-Specific Inhibitors of Vaccinia Orthopoxvirus: Venus Reporter Primary qHTS | Vaccinia virus Venus reporter expression, fluorescence | Potency, µM (highest dose often 36.5 µM), without a hit: at the top dose activity change, negative = inhibition, hits mostly inhibitors | hit rate 0.46% among 330,000; calls by dose curve; tested in A549 cells; further: potency means the concentration at half of the fitted maximal effect; nearly all actives have a fitted effect of over 30% in size
HCMV antiviral = qHTS Assay for inhibitors of the human cytomegalovirus (HCMV). HFF cells, HCMV-luciferase reporter, 72 h; active compounds read low. hit rate 4.5% among 410,000. activity change, negative = inhibition, % at 57.5 µM; in the data active means activity change below about -60%; inconclusive means no clear call, values can overlap the other calls; inactive means above about -39%
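Compounds were evaluated in HFFs infected with an HCMV luciferase reporter virus (MOI 1 PFU/cell). Luciferase in lysates collected 72 h post infection served as the replication measure.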
Active calls of the source: *; i = inactive; u = inconclusive; x = no result shown; + = active, no number; [ ] = remark or other dose. This is a sample that favours compounds with a hit; in the whole collection about 6.5% have one here. On the % scale 0 is the no-effect control and ±100 the full control effect.

SMILES	FMDV inh	LASV entry inh	Marburg entry inh	VACV mCherry inh	Vaccinia Venus	HCMV antiviral
COc1ccc(-c2ccc3c(c2)S(=O)(=O)c2cccc(C(=O)NCCOc4ccccc4Cl)c2C3=O)cc1OC	-13%	x	x	u	7.9µM*	-98*
Cc1ccccc1C(=O)N1CCN(c2ccc(NC(=O)c3ccc4c(c3)OCCO4)cc2)CC1	7.1µM*	u	5µM*	u	-24%	-89*
Cc1ccc(S(=O)(=O)N2C[C@@H]3CCCC[C@@H]3[C@@H](C)[C@H]2c2cn(Cc3ccccc3)c3ncccc23)cc1	-25%	x	x	u	u	-86*
Cc1cccc(CNC(=O)C2CCN(c3nc4ccc(Cl)cc4[nH]3)CC2)c1	-10%	-8%[46.1 µM]	x	-10%	-7%	0
COc1ccc(-c2csc(C(O)c3cccc(OC)c3)n2)cc1 (stereo not given)	-13%	x	x	7%	-14%	-68*
C/C(=N/NC(=O)c1cccs1)c1c(C)[nH]n(-c2nc3ccccc3s2)c1=O	-15%	u	4.6µM*	x	x	40
O=C(N/N=C/C=C/c1ccccc1)c1n[nH]c2c1CCC2	38%	-5%	u	u	u	-21
Cn1ncc2c(Nc3ccc(Cl)cc3)ncnc21	56%	x	x	x	x	+
COc1ccc(F)c(CN2CCOc3ccc(CN4CCCCC4CO)cc3C2)c1 (stereo not given)	0%	x	x	-15%	-8%	x
CC(=O)c1ccc(C(=O)Nc2nnc(-c3ccc(Cl)cc3)o2)cc1	-9%	x	x	-15%	-18%	-12
Fc1ccccc1-c1ccc(-c2nc3ccc(Cl)cn3c2Nc2ccc(Cl)cc2)o1	x	x	x	-14%	2%	x
Cc1ccc(C=Nc2ccc(N(C)C)cc2)o1	-17%	u	38%	-11%	-3%	-76*
NC1=C(Cl)C(=O)c2ccccc2C1=O	u	-11%	u	u	u	-13
COc1ccc(Cl)cc1NC(=O)c1c(NCc2cccnc2)sc2c1CCC(C)C2 (stereo not given)	-29%	2%[46.1 µM]	x	-6%[7.34 µM]	-6%[7.34 µM]	-29
Nc1ncnc2nc(SCc3ccc(Cl)cc3Cl)[nH]c12	1%	-23%	-9%	u	u	-11
NC(=S)N/N=C/c1ccc(C(F)(F)F)cc1	-4%	u	-21%	1.8µM*	u	-88*
Cc1nc2sc(C(c3cccs3)N3CCN(c4ccccc4)CC3)c(O)n2n1 (stereo not given)	-14%	x	x	-7%	-9%	-70*
Cc1c(C(=O)N(C)c2cccc(C(F)(F)F)c2)sc2nc3n(c(=O)c12)CCCCC3	-27%	4%[46.1 µM]	x	-4%[7.34 µM]	-6%[7.34 µM]	-76*
O=C(NCc1ccc(Cl)cc1)C1CCCN(c2ncnc3onc(-c4ccc(F)cc4)c23)C1 (stereo not given)	-11%	-15%[46.1 µM]	x	-14%	-15%	8
COc1ccc(-n2c(C)cc(C(=O)COc3ccc(C)nc3[N+](=O)[O-])c2C)cc1	u	-28%	-33%	-6%	-4%	-90*
CCCCC[C@H](O)C=C[C@H]1[C@H](O)CC(=O)[C@H]1CCCCCCC(=O)O	-14%	x	x	x	x	x
CN(C)c1cc(NC(=O)CNC(C)(C)CC(C)(C)C)c2ccccc2n1	-26%	u	u	-12%	-8%	-60*
CCN(CC)S(=O)(=O)c1cc(C(=O)Nc2cc(C)on2)ccc1Cl	-17%	12%[46.1 µM]	-28%[46.1 µM]	-15%	1%	-64*
Cc1ccc2[nH]nc(C(=O)N3CCOc4ccc(CN5CCc6sccc6C5)cc4C3)c2c1	-21%	x	x	13µM*	-20%	x
COc1ccc(C2=NOC(COc3ccc4c(C)cc(=O)oc4c3)C2)c(OC)c1 (stereo not given)	3%	u	u	u	u	-69*
SMILES	FMDV inh	LASV entry inh	Marburg entry inh	VACV mCherry inh	Vaccinia Venus	HCMV antiviral
Cc1ccc(/C=C/C(=O)c2ccc(O)cc2)cc1	12%	8.9µM*	u	11µM*	-26%	-7
CC(C)c1nc(SCC(=O)Nc2nccs2)c2ccccc2n1	-28%	-6%	-11%[46.1 µM]	27%	-19%	u
C[C@@H]1CN([C@H](C)CO)S(=O)(=O)c2ccc(Br)cc2O[C@@H]1CN(C)C(=O)Nc1ccc(C(F)(F)F)cc1	-18%	x	x	u	u	-10
CCOc1ccc(NC(=O)CSc2nc(-c3cccc(Cl)c3)nc3c2Cc2c(CO)cnc(C)c2O3)cc1	-13%	-9%[46.1 µM]	x	0%	-6%	-7
COc1ccc(NC(=O)c2ccco2)cc1NC(=O)C(C)Oc1ccc(Cl)cc1Cl (stereo not given)	u	u	u	-13%	-14%	-80*
COc1ncc(-c2ccc(N3C(c4ccsc4)=Cc4ccccc4C3CC(C)=O)cc2)cn1 (stereo not given)	-17%	x	x	19%	-9%	-4
Cc1cc(C)c(NS(=O)(=O)c2ccccc2)c(C)c1NS(=O)(=O)c1ccccc1	-2%	u	u	-28%	-14%	-72*
CC(C)C[C@@H]1NC(=O)[C@H](Cc2ccccc2)N(C)C(=O)[C@H](C)NC(=O)c2ccccc2NC(=O)[C@H](Cc2ccc(O)cc2)N(C)C1=O	-16%	x	x	u	-24%	-30
COc1ccc(/C=N/Nc2cc(OC)ncn2)cc1	-57%	10µM*	u	i	-11%	30
Cc1ccc(-c2cnn3c(N4CCOCC4)cc(C)nc23)cc1	-17%	x	x	x	x	-22
COc1ccc2c(c1)c[n+](C)c1c3cc(OC)c(OC)cc3ccc21	-20%	x	x	-16%	-19%	-96*
COc1ccc(/C=N\NC(=O)c2c(C)nc3ccc(Br)cn23)cc1	12%	u	-9%	u	u	-69*
Cc1cccc(OCC(=O)Nc2ccncc2)c1C	-15%	u	u	-30%	-21%	-84*
Cc1ccc2c(c1)C(=O)[C@@]1(O)CCN(c3ccccc3)C1=N2	-5%	x	x	x	x	x
COc1cc(OC)c(NC(=O)c2cc3ccccc3cc2O)cc1Cl	-17%	u	u	-19%	-7%	-81*
CCn1cc(C(=O)NCc2ccccc2)c(=O)c2cc(S(=O)(=O)N3CCCCCC3)ccc21	-10%	u	20%[46.1 µM]	u	-22%	-37
Clc1ccc(CNC2CCN(Cc3ccccc3)CC2)cc1	-26%	-18%[46.1 µM]	10µM*	-14%	-23%	-2
Cc1cc(N2CCC(C)CC2)nc(NCc2ccccc2)n1	0%	18µM*	u	x	x	-85*
Cc1ccccc1Nc1nc(N)nc(CSc2nc3ccccc3c(=O)n2C)n1	16µM*	u	u	x	-16%	-36
COc1ccc(-n2c(C)cc(C(=O)COC(=O)Cc3n[nH]c(=O)c4ccccc34)c2C)cc1	28µM*	u	u	-1%	-16%	u
COC(CN(C(=O)CCl)C(C(=O)NC1CCCCC1)c1ccc(Cl)cc1)OC (stereo not given)	u	-6%	u	i	-13%	17
